Laboratory results taken from the supplement of paper PMC10849652.
Of roughly 8,800 targets only a part is listed; those with a hit were picked by preference. About 0.5% of all pairs of compound and target were hits.

Columns and labels:
Assay in all cases: log2 fold change, soluble protein after heating vs DMSO (PISA); higher = thermal stabilisation; K562 lysate, 10 uM; active = over 0.2 and 3.5 SD of the protein, either way, in both replicates (recomputed)
[1] = compound: C#Cc1cccc(Nc2ncnc3cc(OCCOC)c(OCCOC)cc23)c1 [erlotinib]
How it was run: (§1)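 Quantification was by TMTpro 16plex LC-MS/MS with equalised channel sums, applied to the supernatant after 21,000xg for 90 min. Samples were crude K562 extract at 1 mg/mL protein in PBS pH 7.4 with 1 mM MgCl2, treated with 10 μM compound for 30 min, heated for 3 min across 48°C-58°C, pooled and brought to 0.5% NP-40 at 4°C. Values are log-two fold changes in thermal stability relative to solvent controls, from duplicates.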

[2] = compound: C/C(=N\NC(=O)C1=CC(=CC=C1)S(=O)(=O)N2CCOCC2)/C3=C(C=CC(=C3)Cl)O
How it was run: as §1

[3] = compound: C1=CC(=CC=C1C2=NC3=C(N2)C=C(C=C3)C(=O)N)OC4=CC=C(C=C4)Cl
How it was run: as §1

[4] = compound: C1=CC2=C(C=CC(=C2)/C=C\3/C(=O)NC(=NCC4=CC=CS4)S3)N=C1
How it was run: as §1

[5] = compound: C1=CC2=NC=CN=C2C=C1/C=C/3\C(=O)NC(=O)S3
How it was run: as §1

[6] = compound: C1=CC=C(C=C1)C2=NC(=C(N2)C3=CC=NC=C3)C4=CC(=C(C=C4)Cl)O
How it was run: as §1

[7] = compound: C1=CC=C2C(=C1)C3=NNC4=CC=CC(=C43)C2=O
How it was run: as §1

[8] = compound: C1CCN(C1)C(=O)NC2=CC=CC(=C2)NC3=NC=C(C(=N3)NCCC4=CN=CN4)Br
How it was run: as §1

[9] = compound: C1CN(CCC1(CC2=CC=C(C=C2)Cl)N)C3=NC=NC4=C3C=CN4
How it was run: as §1

[10] = compound: C1COCCN1CCN2C3=CC=CC=C3N=C2NC(=O)C4=CC(=CC=C4)[N+](=O)[O-] [IRAK-1-4 Inhibitor I]
How it was run: as §1

Measured: log2 fold change

GART (UniProt P22102)
Chain of UniProt P22102 (P22102 whole entry, looked up): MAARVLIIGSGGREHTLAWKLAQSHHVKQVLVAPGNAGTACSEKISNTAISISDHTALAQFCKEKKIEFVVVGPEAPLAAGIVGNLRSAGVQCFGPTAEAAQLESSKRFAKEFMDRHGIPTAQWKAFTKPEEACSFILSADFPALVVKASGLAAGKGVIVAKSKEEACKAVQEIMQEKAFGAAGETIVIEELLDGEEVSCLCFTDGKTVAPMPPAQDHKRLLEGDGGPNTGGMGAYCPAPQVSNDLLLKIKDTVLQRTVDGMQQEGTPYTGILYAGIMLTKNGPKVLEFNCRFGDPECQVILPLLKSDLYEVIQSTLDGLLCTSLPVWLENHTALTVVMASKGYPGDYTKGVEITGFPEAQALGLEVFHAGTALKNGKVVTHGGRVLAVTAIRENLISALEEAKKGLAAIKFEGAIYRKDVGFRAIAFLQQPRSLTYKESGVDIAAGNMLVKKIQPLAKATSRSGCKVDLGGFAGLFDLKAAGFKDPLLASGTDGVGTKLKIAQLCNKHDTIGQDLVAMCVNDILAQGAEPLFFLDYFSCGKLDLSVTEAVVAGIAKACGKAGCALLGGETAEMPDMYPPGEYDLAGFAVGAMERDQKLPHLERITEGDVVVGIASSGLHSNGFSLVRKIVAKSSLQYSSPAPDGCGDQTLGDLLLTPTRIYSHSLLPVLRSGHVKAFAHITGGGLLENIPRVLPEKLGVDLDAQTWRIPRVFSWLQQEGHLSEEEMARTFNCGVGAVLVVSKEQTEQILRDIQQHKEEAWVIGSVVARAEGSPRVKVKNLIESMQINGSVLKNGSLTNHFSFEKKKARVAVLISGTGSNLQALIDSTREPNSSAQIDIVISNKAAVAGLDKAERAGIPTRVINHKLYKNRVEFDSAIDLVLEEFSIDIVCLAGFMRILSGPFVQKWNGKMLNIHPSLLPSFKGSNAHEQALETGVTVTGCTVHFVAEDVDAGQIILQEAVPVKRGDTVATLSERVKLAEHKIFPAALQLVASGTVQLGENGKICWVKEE
inactive: [1] -0.007 | [2] 0.022 | [3] -0.025 | [4] -0.013 | [5] 0.016 | [6] 0.015 | [7] -0.011 | [8] -0.001 | [9] -0.003 | [10] 0.005

DTYMK (UniProt P23919)
Chain of UniProt P23919 (P23919 whole entry, looked up): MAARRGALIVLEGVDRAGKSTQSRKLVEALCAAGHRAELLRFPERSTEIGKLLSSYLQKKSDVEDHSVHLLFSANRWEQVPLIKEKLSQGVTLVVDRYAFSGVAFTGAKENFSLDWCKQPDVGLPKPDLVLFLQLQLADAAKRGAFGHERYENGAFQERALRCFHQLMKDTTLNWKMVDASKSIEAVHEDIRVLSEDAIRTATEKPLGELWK
inactive: [1] -0.013 | [2] 0.025 | [3] 0.01 | [4] -0.017 | [5] 0.024 | [6] -0.016 | [7] 0.004 | [8] 0.01 | [9] -0.027 | [10] -0.028

EEF1AKMT4 (UniProt P0DPD7)
inactive: [1] 0.057 | [2] 0.097 | [3] 0.073 | [4] 0.025 | [5] 0.039 | [6] -0.021 | [7] -0.081 | [8] -0.019 | [9] 0.08 | [10] 0.107

EPHX2 (UniProt P34913)
inactive: [1] -0.024 | [2] 0.133 | [3] 0.156 | [4] 0.036 | [5] -0.023 | [6] -0.014 | [7] 0.014 | [8] 0.077 | [9] -0.002 | [10] -0.014

EXOC2 (UniProt Q96KP1)
inactive: [1] 0.011 | [2] -0.008 | [3] -0.028 | [4] 0.049 | [5] -0.008 | [6] -0.001 | [7] -0.042 | [8] -0.018 | [9] 0.016 | [10] 0.009

DTWD1 (UniProt Q8N5C7)
inactive: [1] 0.01 | [2] 0.082 | [3] -0.039 | [4] -0.004 | [5] -0.048 | [6] -0.025 | [7] 0.039 | [8] 0.01 | [9] 0.047 | [10] -0.01

FKBP8 isoform 2 (UniProt Q14318)
Chain of UniProt Q14318 (Q14318 whole entry, looked up): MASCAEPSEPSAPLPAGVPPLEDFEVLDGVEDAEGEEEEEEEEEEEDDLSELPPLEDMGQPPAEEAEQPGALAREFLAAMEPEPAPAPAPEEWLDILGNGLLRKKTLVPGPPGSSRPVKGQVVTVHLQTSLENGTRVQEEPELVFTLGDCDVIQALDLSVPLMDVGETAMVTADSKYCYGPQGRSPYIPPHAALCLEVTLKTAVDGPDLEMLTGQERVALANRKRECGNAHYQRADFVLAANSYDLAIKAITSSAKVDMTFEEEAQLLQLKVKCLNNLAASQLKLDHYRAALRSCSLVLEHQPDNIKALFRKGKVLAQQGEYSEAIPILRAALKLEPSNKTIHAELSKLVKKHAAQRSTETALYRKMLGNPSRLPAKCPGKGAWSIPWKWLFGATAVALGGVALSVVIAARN
inactive: [1] -0.011 | [2] 0.041 | [3] 0.012 | [4] 0.002 | [5] -0.005 | [6] 0.01 | [7] 0 | [8] -0.054 | [9] 0.001 | [10] 0.008

EXOC5 (UniProt O00471)
Chain of UniProt O00471 (O00471 whole entry, looked up): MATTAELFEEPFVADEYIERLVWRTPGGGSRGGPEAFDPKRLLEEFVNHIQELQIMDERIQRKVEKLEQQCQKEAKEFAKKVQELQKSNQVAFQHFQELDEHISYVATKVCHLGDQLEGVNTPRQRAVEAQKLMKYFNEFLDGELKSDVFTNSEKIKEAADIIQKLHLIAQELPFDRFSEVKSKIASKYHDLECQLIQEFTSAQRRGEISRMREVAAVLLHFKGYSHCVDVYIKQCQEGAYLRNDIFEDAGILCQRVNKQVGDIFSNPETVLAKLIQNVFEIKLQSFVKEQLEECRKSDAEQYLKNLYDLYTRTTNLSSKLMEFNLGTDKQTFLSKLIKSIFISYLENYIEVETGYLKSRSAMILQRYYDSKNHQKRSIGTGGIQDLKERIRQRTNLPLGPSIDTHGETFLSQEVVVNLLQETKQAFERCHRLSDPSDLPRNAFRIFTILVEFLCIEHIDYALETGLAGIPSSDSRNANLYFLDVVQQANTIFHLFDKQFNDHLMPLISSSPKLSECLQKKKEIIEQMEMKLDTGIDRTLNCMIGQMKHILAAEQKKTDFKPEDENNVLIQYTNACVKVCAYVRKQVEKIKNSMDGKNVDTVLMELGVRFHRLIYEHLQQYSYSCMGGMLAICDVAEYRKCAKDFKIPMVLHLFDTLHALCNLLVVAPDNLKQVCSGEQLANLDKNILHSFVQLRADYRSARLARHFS
inactive: [1] 0.022 | [2] -0.021 | [3] -0.041 | [4] 0.033 | [5] -0.006 | [6] -0.013 | [7] -0.016 | [8] 0.005 | [9] 0.006 | [10] -0.011

DVL2 (UniProt O14641)
inactive: [1] 0.012 | [2] -0.028 | [3] 0.011 | [4] -0.015 | [5] 0.03 | [6] -0.055 | [7] -0.029 | [8] 0.001 | [9] 0.067 | [10] -0.073

EDC4 (UniProt Q6P2E9)
inactive: [1] 0.002 | [2] -0.026 | [3] -0.022 | [4] 0.001 | [5] 0.006 | [6] -0.001 | [7] -0.02 | [8] -0.015 | [9] 0.014 | [10] 0.013

EWSR1 isoform 5 (UniProt Q01844)
inactive: [1] -0.135 | [2] -0.037 | [3] -0.1 | [4] 0.012 | [5] 0.015 | [6] 0.037 | [7] 0.015 | [8] -0.009 | [9] -0.028 | [10] 0.018

FAM53B (UniProt Q14153)
inactive: [1] 0.057 | [2] -0.087 | [3] -0.03 | [4] 0.015 | [5] -0.004 | [6] -0.047 | [7] -0.024 | [8] -0.034 | [9] 0.006 | [10] 0.203

EPB41, A0A2R8Y6D0
inactive: [1] 0.134 | [2] 0.064 | [3] -0.187 | [4] -0.012 | [5] -0.004 | [6] 0.066 | [7] -0.004 | [8] -0.042 | [9] 0.054 | [10] -0.071

FAM114A2 (UniProt Q9NRY5)
inactive: [1] -0.039 | [2] -0.068 | [3] 0.141 | [4] -0.028 | [5] -0.1 | [6] -0.052 | [7] 0.02 | [8] -0.045 | [9] -0.104 | [10] -0.002

ERI1 (UniProt Q8IV48)
Chain of UniProt Q8IV48 (Q8IV48 whole entry, looked up): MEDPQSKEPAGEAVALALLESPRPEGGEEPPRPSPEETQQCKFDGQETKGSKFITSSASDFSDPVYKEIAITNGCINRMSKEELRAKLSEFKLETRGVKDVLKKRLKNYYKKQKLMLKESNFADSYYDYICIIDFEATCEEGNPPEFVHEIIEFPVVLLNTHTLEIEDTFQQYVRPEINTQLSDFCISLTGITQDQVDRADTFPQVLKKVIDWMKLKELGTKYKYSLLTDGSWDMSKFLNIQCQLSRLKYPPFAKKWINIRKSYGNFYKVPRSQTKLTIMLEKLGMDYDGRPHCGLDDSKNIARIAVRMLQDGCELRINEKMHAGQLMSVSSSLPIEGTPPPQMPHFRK
inactive: [1] -0.015 | [2] 0.073 | [3] -0.009 | [4] 0.019 | [5] -0.028 | [6] 0.134 | [7] -0.03 | [8] -0.009 | [9] -0.036 | [10] -0.111

FTSJ1 (UniProt Q9UET6)
Chain of UniProt Q9UET6 (Q9UET6 whole entry, looked up): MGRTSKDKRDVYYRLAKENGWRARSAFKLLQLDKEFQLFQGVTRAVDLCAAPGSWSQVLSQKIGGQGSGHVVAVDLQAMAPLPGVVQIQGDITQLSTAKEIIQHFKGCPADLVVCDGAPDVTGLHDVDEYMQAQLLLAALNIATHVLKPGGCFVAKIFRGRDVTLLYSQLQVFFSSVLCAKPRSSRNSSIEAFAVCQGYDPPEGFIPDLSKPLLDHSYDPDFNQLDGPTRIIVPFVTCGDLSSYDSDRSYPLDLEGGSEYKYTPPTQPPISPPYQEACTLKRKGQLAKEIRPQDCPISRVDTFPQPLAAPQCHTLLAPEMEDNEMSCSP
inactive: [1] -0.008 | [2] 0 | [3] 0.039 | [4] 0.005 | [5] -0.025 | [6] 0.07 | [7] 0.034 | [8] -0.007 | [9] 0.016 | [10] 0.019

FAM118A (UniProt Q9NWS6)
Chain of UniProt Q9NWS6 (Q9NWS6 whole entry, looked up): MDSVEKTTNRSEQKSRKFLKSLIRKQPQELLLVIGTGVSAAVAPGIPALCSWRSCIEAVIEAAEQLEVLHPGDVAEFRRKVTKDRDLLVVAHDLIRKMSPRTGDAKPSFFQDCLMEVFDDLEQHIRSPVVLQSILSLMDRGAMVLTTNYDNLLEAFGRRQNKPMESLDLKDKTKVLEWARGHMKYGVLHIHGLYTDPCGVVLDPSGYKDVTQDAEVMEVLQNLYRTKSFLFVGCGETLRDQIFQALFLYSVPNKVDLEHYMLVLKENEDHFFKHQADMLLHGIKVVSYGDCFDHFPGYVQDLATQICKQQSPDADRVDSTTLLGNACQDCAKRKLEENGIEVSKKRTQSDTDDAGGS
inactive: [1] 0.03 | [2] -0.03 | [3] -0.016 | [4] 0.022 | [5] 0.029 | [6] 0.012 | [7] -0.006 | [8] 0.021 | [9] 0.048 | [10] 0.051

EDARADD (UniProt Q8WWZ3)
Chain of UniProt Q8WWZ3 (Q8WWZ3 whole entry, looked up): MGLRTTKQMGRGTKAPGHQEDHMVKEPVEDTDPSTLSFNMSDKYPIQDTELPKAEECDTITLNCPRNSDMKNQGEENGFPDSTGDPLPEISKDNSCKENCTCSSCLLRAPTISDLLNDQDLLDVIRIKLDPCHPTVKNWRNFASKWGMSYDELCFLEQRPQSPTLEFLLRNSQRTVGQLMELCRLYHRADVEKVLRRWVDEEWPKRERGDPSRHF
inactive: [1] 0.013 | [2] -0.022 | [3] 0.045 | [4] 0.019 | [5] -0.027 | [6] 0.049 | [7] -0.03 | [8] -0.035 | [9] -0.064 | [10] 0.031

EMP3 (UniProt P54852)
Chain of UniProt P54852 (P54852 whole entry, looked up): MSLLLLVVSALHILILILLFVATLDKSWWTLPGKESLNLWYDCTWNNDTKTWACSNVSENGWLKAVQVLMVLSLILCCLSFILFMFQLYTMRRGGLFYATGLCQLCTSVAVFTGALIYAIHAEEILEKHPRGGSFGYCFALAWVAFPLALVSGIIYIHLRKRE
inactive: [1] 0.008 | [2] -0.015 | [3] 0.018 | [4] 0.017 | [5] 0.004 | [6] 0 | [7] 0.007 | [8] -0.002 | [9] 0.029 | [10] 0.053

ESYT2 (UniProt H7BXI1)
inactive: [1] -0.056 | [2] 0.037 | [3] -0.017 | [4] 0.042 | [5] -0.025 | [6] -0.022 | [7] -0.076 | [8] -0.005 | [9] -0.008 | [10] 0.019

FIGNL1 (UniProt Q6PIW4)
inactive: [1] -0.008 | [2] -0.019 | [3] -0.025 | [4] 0.005 | [5] -0.011 | [6] -0.005 | [7] -0.015 | [8] 0.035 | [9] 0.006 | [10] 0.008

GAPDH (UniProt P04406)
inactive: [1] -0.007 | [2] -0.032 | [3] 0.031 | [4] 0.006 | [5] -0.006 | [6] -0.005 | [7] 0.028 | [8] 0.027 | [9] -0.034 | [10] 0.003

EIF2B3 (UniProt Q9NR50)
Chain of UniProt Q9NR50 (Q9NR50 whole entry, looked up): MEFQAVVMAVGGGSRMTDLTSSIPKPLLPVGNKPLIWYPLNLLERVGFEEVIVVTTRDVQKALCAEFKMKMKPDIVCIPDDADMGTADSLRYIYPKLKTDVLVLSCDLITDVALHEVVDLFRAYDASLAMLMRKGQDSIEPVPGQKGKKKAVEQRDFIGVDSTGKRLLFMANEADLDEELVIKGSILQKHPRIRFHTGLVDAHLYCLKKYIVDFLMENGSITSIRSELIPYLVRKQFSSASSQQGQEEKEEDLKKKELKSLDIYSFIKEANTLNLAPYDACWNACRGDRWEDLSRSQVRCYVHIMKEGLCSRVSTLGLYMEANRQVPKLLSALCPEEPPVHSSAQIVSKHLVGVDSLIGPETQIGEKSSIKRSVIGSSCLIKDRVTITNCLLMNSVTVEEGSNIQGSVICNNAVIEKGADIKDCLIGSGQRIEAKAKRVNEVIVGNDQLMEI
inactive: [1] 0.01 | [2] 0.029 | [3] -0.019 | [4] -0.009 | [5] 0.024 | [6] 0.001 | [7] -0.003 | [8] 0.014 | [9] 0.018 | [10] -0.01

DSTN (UniProt P60981)
inactive: [1] -0.038 | [2] -0.027 | [3] -0.007 | [4] 0.014 | [5] 0.013 | [6] 0 | [7] 0.005 | [8] -0.021 | [9] -0.012 | [10] -0.007

DSN1 (UniProt Q9H410)
inactive: [1] -0.021 | [2] 0.03 | [3] 0.037 | [4] 0.014 | [5] 0.01 | [6] -0.025 | [7] 0.032 | [8] -0.034 | [9] -0.024 | [10] 0.002

ENGASE (UniProt Q8NFI3)
Chain of UniProt Q8NFI3 (Q8NFI3 whole entry, looked up): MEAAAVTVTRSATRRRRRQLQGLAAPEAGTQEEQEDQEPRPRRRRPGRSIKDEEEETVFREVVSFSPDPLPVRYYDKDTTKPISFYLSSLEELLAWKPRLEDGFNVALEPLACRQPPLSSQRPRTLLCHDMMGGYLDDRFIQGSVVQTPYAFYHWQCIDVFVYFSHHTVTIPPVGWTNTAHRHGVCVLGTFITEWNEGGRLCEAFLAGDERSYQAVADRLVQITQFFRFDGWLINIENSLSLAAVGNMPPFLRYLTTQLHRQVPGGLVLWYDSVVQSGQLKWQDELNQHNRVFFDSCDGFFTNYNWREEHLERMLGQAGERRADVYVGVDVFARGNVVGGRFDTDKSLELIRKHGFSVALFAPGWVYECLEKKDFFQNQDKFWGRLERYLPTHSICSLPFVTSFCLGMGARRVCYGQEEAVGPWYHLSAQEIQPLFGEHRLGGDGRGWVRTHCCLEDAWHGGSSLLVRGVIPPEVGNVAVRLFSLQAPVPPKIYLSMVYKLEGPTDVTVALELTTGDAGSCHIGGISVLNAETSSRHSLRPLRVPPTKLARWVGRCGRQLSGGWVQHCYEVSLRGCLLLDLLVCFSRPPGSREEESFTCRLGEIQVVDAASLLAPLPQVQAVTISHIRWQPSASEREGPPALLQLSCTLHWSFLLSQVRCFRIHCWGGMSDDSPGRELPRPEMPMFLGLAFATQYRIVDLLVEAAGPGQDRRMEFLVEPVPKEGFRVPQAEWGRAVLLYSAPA
inactive: [1] 0.036 | [2] 0 | [3] 0.043 | [4] -0.069 | [5] 0.008 | [6] 0.002 | [7] -0.04 | [8] 0.009 | [9] 0.043 | [10] 0.007

GAMT (UniProt Q14353)
inactive: [1] 0.018 | [2] -0.008 | [3] 0.033 | [4] -0.008 | [5] -0.01 | [6] -0.016 | [7] 0.036 | [8] 0.035 | [9] 0.066 | [10] -0.001
